Most compounds without a hit are left out; they make up all but 3.6% or so of the library.
PLK1 PBD block = inhibitors of human PLK1 polo-box domain binding; Plk1 PBD binding of FITC phosphopeptide, fluorescence polarization; Potency, µM, for the others: max response, negative = inhibition, hits mostly inhibitors; hit rate 2.8% among 360,000; AID 720504; further: potency means the concentration at half of the fitted maximal effect; series mostly up to about 57 µM; on the % scale 0 is the no-effect control and ±100 the full control effect; nearly all actives have a fitted effect of over 65% in size
GCN5L2 inh = blocks human GCN5L2 histone acetyltransferase; Q92830; GCN5L2 HAT assay, ThioGlo1 CoA-SH fluorescence; Potency, µM (highest dose often 58.9 µM), for inactives: top-dose activity change, negative = inhibition, actives largely listed as inhibitors; hit rate 0.21% among 390,000; further: potency means the concentration at half of the fitted maximal effect; on the % scale 0 is the no-effect control and ±100 the full control effect
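ThioGlo1-coupled HAT assay: 20nM GCN5L2, 70uM acetyl-CoA, 75uM H3(1-25) peptide, pH 7.5. Fluorescence read at 340/540nm at start and after 20 min at room temperature.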
PI5P4Ka inh = inhibitors of human PI5P4K alpha; PI5P4Kalpha enzyme, ADP-Glo luminescence, 60 min; stronger effect = lower value; AID 652105; max response, %; P48426; hit rate 1.2% among 330,000; active means max response of -50% or lower; inconclusive means between -30% and -50%; inactive means -30% or higher; further: value at the top dose of about 77 µM; on the % scale 0 is the no-effect control and ±100 the full control effect
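Reactions run in 0.038 M HEPES pH 7.4, 0.28 mM EGTA, 0.1% CHAPS and 5% DMSO, with PI5P4Kalpha, substrate, compound and 5 microM ATP final, one hour at room temperature. Readout is ADP-Glo luminescence.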
VDR inh = inhibitors of human vitamin D receptor; hit rate 0.93% among 400,000; Potency, µM, inactives show max response, negative = inhibition, usual class: inhibitors; VDR-SRC2-3 peptide fluorescence polarization, 2 h; P11473; AID 504847; further: potency means the concentration at half of the fitted maximal effect; on the % scale 0 is the no-effect control and ±100 the full control effect
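Measured by FP: displacement of SRC2-3 coactivator peptide from VDR by library compounds, following a two-hour ambient incubation.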
Rango complex inh = prevents formation of the Rango-importin beta complex; Q14974; Rango CFP/YFP FRET sensor + importin beta, 45 min; Potency, µM (top dose mostly 92.2 µM), without a hit: top-dose inhibition of complex formation; hit rate 0.031% among 340,000; AID 540263; calls by dose curve;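 further: potency means the concentration at half of the fitted maximal effect; 0% = DMSO wells and 100% = buffer wells lacking importin beta; nearly all actives have a fitted effect of over 15% in size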
Target sequence (Q14974 whole entry, looked up): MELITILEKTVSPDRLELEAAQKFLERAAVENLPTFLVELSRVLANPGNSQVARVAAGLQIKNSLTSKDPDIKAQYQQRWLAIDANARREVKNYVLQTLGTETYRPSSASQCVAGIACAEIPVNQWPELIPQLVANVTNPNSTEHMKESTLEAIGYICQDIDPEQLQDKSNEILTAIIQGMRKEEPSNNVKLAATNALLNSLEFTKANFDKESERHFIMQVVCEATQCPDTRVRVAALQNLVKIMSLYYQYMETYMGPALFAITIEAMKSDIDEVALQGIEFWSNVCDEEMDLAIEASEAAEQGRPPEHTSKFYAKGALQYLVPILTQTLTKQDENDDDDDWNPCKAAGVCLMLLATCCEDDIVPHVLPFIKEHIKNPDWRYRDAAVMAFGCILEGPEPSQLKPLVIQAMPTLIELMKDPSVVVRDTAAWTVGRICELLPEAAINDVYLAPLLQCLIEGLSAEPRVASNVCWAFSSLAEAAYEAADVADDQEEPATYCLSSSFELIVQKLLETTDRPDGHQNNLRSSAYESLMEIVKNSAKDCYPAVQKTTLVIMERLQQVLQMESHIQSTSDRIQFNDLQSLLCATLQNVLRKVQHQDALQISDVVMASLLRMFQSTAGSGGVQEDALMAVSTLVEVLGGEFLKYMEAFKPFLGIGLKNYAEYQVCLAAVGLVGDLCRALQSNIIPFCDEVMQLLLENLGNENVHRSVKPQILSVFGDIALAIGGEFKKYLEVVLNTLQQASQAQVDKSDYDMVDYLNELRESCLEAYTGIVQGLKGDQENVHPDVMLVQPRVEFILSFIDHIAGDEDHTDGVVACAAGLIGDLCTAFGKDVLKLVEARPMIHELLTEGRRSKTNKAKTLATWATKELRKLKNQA
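Inhibition scored from the CFP 486 nm/YFP 530 nm FRET ratio 45 min after adding 0.125 microM importin beta to 50 nM Rango biosensor preincubated 5 min with compound (room temperature, PBS with DTT, Tween-20, BSA). No-importin wells as positive control.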
Rango release inh = inhibitors of RanGTP-induced Rango-importin beta complex dissociation | hit rate 0.071% among 340,000 | O95149+P62826 | Potency, µM (doses to about 46.1 µM), for inactives: at the highest dose activity change, negative = inhibition | AID 540253 | Biochemical FRET Rango-importin beta, RanGTP-induced dissociation; calls by dose curve; further: potency means the concentration at half of the fitted maximal effect; % of control where 0% means no effect; nearly all actives have a fitted effect of over 45% in size
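Two FRET readings bracket the reaction: one 5 min after compound meets Rango–importin beta, another 45 min after RanGTP-RCC1 (0.6 uM Ran, 0.2 uM RCC1, 2 mM GTP) is added. Only the second defines inhibition.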
Active calls of the source: *. Unless noted, the call rests on the fitted dose curve; in most records, active means well fitted curve in the direction sought with a large enough effect; inconclusive means small, poorly fitted or top-dose-only effect, or another doubt; inactive means no such curve, though single readings can be large; an effect the other way counts as inactive or inconclusive.

`Cc1ccc(S(=O)(=O)N2CCN(c3ccnc(-c4cccs4)n3)CC2)cc1` gave VDR inh 19.6%.
For COC(=O)[C@H](CCSC)NC(=O)c1ccc(NC[C@@H](N)CS)cc1-c1ccccc1 the results were GCN5L2 inh -11.5% and VDR inh 10µM*.
Screening O=C1CCCC2=C1C(c1ccc(Cl)cc1)N=C(Nc1nc3ccccc3o1)N2 (stereo not drawn) returned VDR inh -2.6%.
Screening CCOc1ccc(C[C@H]2NC(=O)CCSSC[C@@H](C(=O)N3CCC[C@H]3C(=O)N[C@@H](CCCN)C(=O)NCC(N)=O)NC(=O)[C@H](CC(N)=O)NC(=O)[C@H]([C@@H](C)O)NC(=O)[C@H]([C@@H](C)CC)NC2=O)cc1 returned GCN5L2 inh 0.0% and VDR inh 37.5%.
Screening CCc1cccc(C)c1NC(=O)C1CCN(c2nnc(C)c3c(C)n(-c4ccccc4)nc23)CC1 returned GCN5L2 inh -14.1% and VDR inh 5.0%.
`CS(=O)(=O)N(CC(=O)NCc1ccc(Cl)cc1)C1CCCCC1` gave PLK1 PBD block 2.99µM*, GCN5L2 inh -0.4%, PI5P4Ka inh inconclusive, VDR inh -7.0%, Rango complex inh -1.2% and Rango release inh -21.4%.
O=C(O)CCc1nn2c3ccccc3n(Cc3ccccc3F)c2nc1=O was read as PLK1 PBD block 26.7µM*, GCN5L2 inh -0.3%, PI5P4Ka inh 2.7, VDR inh inconclusive, Rango complex inh -3.8% and Rango release inh -17.4%.
O=[N+]([O-])c1ccc(O)c(NC(=S)Nc2ccccc2)c1 was read as PLK1 PBD block 26.7µM*, GCN5L2 inh 0.4%, PI5P4Ka inh inconclusive, VDR inh inconclusive, Rango complex inh -0.9% and Rango release inh 13.2%.
Screening C=CC[C@H]1C=C[C@@H](C(C(=O)OC)C(=O)OC)CN1C(C)=O returned PLK1 PBD block 23.8µM*, PI5P4Ka inh inconclusive, VDR inh inconclusive, Rango complex inh 0.4% and Rango release inh -13.6%.
`CCOC(=O)c1c(NC(=O)CSc2nc(-c3ccc(OC)cc3)cc(C(F)(F)F)n2)sc(C)c1C` gave GCN5L2 inh 1.0% and VDR inh 79.4µM*.
Screening CC[C@@H](C)[C@@H](CO[C@@H](Cc1ccccc1)C(=O)N[C@@H](CCS(C)(=O)=O)C(=O)OC(C)C)NC[C@@H](N)CS returned GCN5L2 inh 35.4% and VDR inh 10µM*.
Screening CCN(C(=O)CN1CCN(c2ccc(O)cc2)CC1)c1c(N)n(Cc2ccccc2)c(=O)[nH]c1=O returned PLK1 PBD block 26.7µM*, GCN5L2 inh -1.9%, PI5P4Ka inh -1.7, VDR inh -29.1%, Rango complex inh -3.3% and Rango release inh 0.7%.
CCN1CCC(N(Cc2cccc(OC)c2)C(=O)Nc2cccc(C(F)(F)F)c2)CC1 was read as GCN5L2 inh 0.6% and VDR inh 2.1%.
For CC(C)C1C(C#N)=C(N)Oc2n[nH]c(C(C)(C)C)c21 (stereo not drawn) the results were PLK1 PBD block 2.6%, GCN5L2 inh -6.4%, PI5P4Ka inh 0.1, VDR inh -6.3%, Rango complex inh -0.7% and Rango release inh 0.5%.
Screening CCOC(=O)Cn1c(=O)n(C2CCCCC2)c2nc(-c3ccc(Cl)cc3)nc(C(N)=O)c21 returned GCN5L2 inh 3.7% and VDR inh -10.0%.
Screening CCOc1ccc(N(CC(=O)NC2CCCCC2)S(=O)(=O)c2c(C)noc2C)cc1 returned PLK1 PBD block 29.9µM*, GCN5L2 inh -1.1%, PI5P4Ka inh -1.1, VDR inh inconclusive, Rango complex inh 4.7% and Rango release inh -11.5%.
For CC(C)OC(=O)n1c(=S)oc2ccccc21 the results were PLK1 PBD block -7.7%, GCN5L2 inh -3.9%, VDR inh -9.3%, Rango complex inh 1.8% and Rango release inh -23.2%.
`Cc1ccc(-n2ncc3c(N(C)Cc4ccccc4)ncnc32)cc1` gave GCN5L2 inh -2.7% and VDR inh 7.3%.
For CC1CCCCC1NCc1cccc([N+](=O)[O-])c1 (stereo not drawn) the results were PLK1 PBD block 26.7µM*, GCN5L2 inh -9.9%, PI5P4Ka inh -8.0, VDR inh -12.7%, Rango complex inh -2.0% and Rango release inh 16.0%.
`Cc1ccc(S(=O)(=O)Nc2ccccc2-c2ccccc2)cc1` gave PLK1 PBD block 1.8%, GCN5L2 inh -19.2%, VDR inh 1.0%, Rango complex inh 8.1% and Rango release inh 0.1%.
Cc1oc2cc(O)ccc2c(=O)c1-c1nncn1-c1ccccc1 was read as PLK1 PBD block 29.9µM*, GCN5L2 inh -2.3%, PI5P4Ka inh inconclusive, VDR inh 7.6%, Rango complex inh inconclusive and Rango release inh inconclusive.
For CCOc1ccccc1CNC(=O)c1cnc2sc(N3CCOCC3)nn2c1=O the results were GCN5L2 inh -5.7% and VDR inh -10.1%.
CCc1cccc(-n2c(=O)c3cccnc3n2CC(=O)NCc2ccccc2)c1 was read as GCN5L2 inh -2.7% and VDR inh 6.0%.
COc1ccc(C2=CC(c3cc(OC)c(OC)c(OC)c3)NC(=S)N2)cc1 (stereo not drawn) was read as PLK1 PBD block 11.9µM*, GCN5L2 inh -2.1%, PI5P4Ka inh -6.4, VDR inh -12.2%, Rango complex inh inconclusive and Rango release inh inconclusive.
For C=CCNC(=O)/C(C#N)=C/c1ccc(OS(=O)(=O)c2ccc(C)cc2)c(OC)c1 the results were PLK1 PBD block inconclusive, GCN5L2 inh -7.7%, PI5P4Ka inh -8.8, VDR inh 28.2µM*, Rango complex inh 0.0% and Rango release inh 7.5%.
For CCC(C(=O)Nc1ccc(C(C)=O)cc1)n1c(C)c2cnn(-c3ccccc3)c(=O)c2c1C (stereo not drawn) the results were GCN5L2 inh -11.2% and VDR inh 11.3%.
CCCNC(=S)N1CCN(CC)CC1 was read as PLK1 PBD block -12.9%, GCN5L2 inh 2.7%, PI5P4Ka inh -11.3, VDR inh -17.8%, Rango complex inh -3.6% and Rango release inh inconclusive.
`O=c1c(Cl)c(Cl)cnn1Cc1nnc(-c2ccccc2Br)o1` gave PLK1 PBD block inconclusive, GCN5L2 inh -13.3%, PI5P4Ka inh -57.2*, VDR inh inconclusive, Rango complex inh 0.3% and Rango release inh 5.5%.
O=c1oc2c(-c3ccc([N+](=O)[O-])cc3)cc(O)cc2s1 was read as PLK1 PBD block -15.9%, GCN5L2 inh inconclusive, PI5P4Ka inh -58.7*, VDR inh 2.9%, Rango complex inh -1.9% and Rango release inh -11.3%.

Screening results: PubChem, National Center for Advancing Translational Sciences (NCATS)
